Source: PubChem BioAssay (NCI)
This is part of a sample that, as a whole, favours compounds with a hit. Of some 83,000 tested, about 20% had one in any assay.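 Compound tested at a single concentration for 48 hours in 96-well plates; a percent growth value below 10 was scored as active.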 The source made the active and inactive calls.

tested on: SN12C renal; assay: NCI-60 one-dose screen, 48 h (100 = growth as untreated, 0 = no growth, -100 = all killed); settings: 10 µM unless noted
Method: Growth inhibition of the SN12C human tumor cell line is measured as a screen for anti-cancer activity. Cells are grown in 96 well plates and exposed to the test compound for 48 hours. Compounds are tested at a single concentration, which is 10^-5 M for most compounds. The reported endpoint is percent growth (GI% or GIPRCNT), where numbers from 0 - 100% represent growth inhibition, and numbers from -100% - 0 represent cell death. For example, a value of 40 represents 60% growth inhibition. A value of 0 means no net growth occurred over the course of the experiment. A value of -40 indicates 40% of cells at the beginning of the experiment died by the end of the experiment. A value of -100 means all cells are dead at the end of the experiment.
NCI-60 Human Tumor Cell Lines Screen was performed using the standard one-dose NCI protocol, which is described in more detail at https://dtp.cancer.gov/discovery_development/nci-60/default.htm.
Compounds with GIPRCNT values below 10 were considered active. Activity score was based on GIPRCNT using the following formula: […]
Score is 0 for GIPRCNT values of 100 or above, 50 for GIPRCNT values of 0, and 100 for GIPRCNT values of -100.

SMILES | growth
CCOC(=O)c1sc(NC(=O)COc2ccc(/C=C3\Cc4ccc(Cl)cc4C3=O)cc2)nc1C | 102% (inactive)
C[C@@H](Nc1cc(F)cc(F)c1)c1cc(C(=O)N(C)C)cc2c(=O)cc(N3CCOCC3)oc12 | 52.1% (inactive)
CC(C)(C)C(=O)OCOP(=O)(OCOC(=O)C(C)(C)C)C1CCCN(OC(=O)c2ccccc2)C1=O (stereo not given) | 4.97% (active)
C/C(=N\NC(=O)Cn1c(-c2ccc(S(C)(=O)=O)cc2)nc2ccccc21)c1ccc(Cl)cc1 | 97.4% (inactive)
Nc1nc(N)c2nc(-c3cccc(O)c3)c(-c3cccc(O)c3)nc2n1 | 51.4% (inactive)
CC(=O)c1c(C)c2cnc(Nc3ccc(N4CCNCC4)cn3)nc2n(C2CCCC2)c1=O | 37.1% (inactive)
CC1(O)CC(c2nc(-c3ccc4ccc(-c5ccccc5)nc4c3)c3c(N)nccn23)C1 (stereo not given) | 41.7% (inactive)
N#Cc1c(-c2ccc(Cl)cc2)csc1NC(=O)Nc1cccc(C(F)(F)F)c1 | -17.2% (active)
C=CC(=O)N1CCC(Oc2cc3c(Nc4ccc(Cl)c(Cl)c4F)ncnc3cc2OC)CC1 | 15.8% (inactive)
O=c1[nH]ccc2c(S(=O)(=O)N3CCCNCC3)cccc12 | 69.2% (inactive)
C[C@@H](Oc1cc(-c2cnn(C3CCNCC3)c2)cnc1N)c1c(Cl)ccc(F)c1Cl | -41% (active)
Cc1c(CN2CCN(C(=O)[C@H](C)O)CC2)sc2c(N3CCOCC3)nc(-c3cnc(N)nc3)nc12 | 4.45% (active)
CCN(CC)CCNC(=O)c1c(C)[nH]c(/C=C2\C(=O)Nc3ccc(F)cc32)c1C | 26% (inactive)
Cc1cccc(C)c1N1C(c2ccccc2)=NNC12C=CC(=O)c1c(O)cccc12 (stereo not given) | 72.5% (inactive)
COc1ccc(S(=O)(=O)N(C(C)=O)c2ccccc2/C=C/c2cc[n+]([O-])cc2)cc1 | 32.4% (inactive)
CC/C(=C(\c1ccc(OCCN2CCCCCCC2)cc1)c1ccc(OC(=O)C2CCCCC2)cc1)c1ccc(Cl)cc1 | 93.6% (inactive)
COC(=O)c1[nH]cnc1/N=N/N(C)CCO | 102% (inactive)
CCN1CCN(Cc2ccc(NC(=O)Nc3nc(-c4cc(OC)c(OC)c(OC)c4)cs3)cc2C(F)(F)F)CC1 | 28.9% (inactive)
CO[C@@H](C(=O)N1Cc2[nH]nc(NC(=O)c3ccc(N4CCN(C)CC4)cc3)c2C1)c1ccccc1 | 26.8% (inactive)
CNc1ncc2cc(-c3cc(NC(=O)NCCC(C)(C)C)c(F)cc3C)c(C)nc2n1 | 18.6% (inactive)

SMILES | growth
CCc1nc2cc(/C=C/C(=O)NO)ccc2c(=O)n1CCc1ccc(OC)cc1 | 24.9% (inactive)
COc1ccc(-c2cnc(-c3ccc(Cl)cc3)[nH]2)cc1OC | 91.6% (inactive)
N#Cc1ccc(-n2nnc3ccccc32)cc1C#N | 101% (inactive)
CNC(=O)c1cccc2cc(Oc3ccnc4cc(OCC5(N)CC5)c(OC)cc34)ccc12 | 52.7% (inactive)
Oc1ccc(/C=N/Nc2nnc(N/N=C/c3ccc(O)cc3O)c3ccccc23)c(O)c1 | -28% (active)
CC12O[C@H](C[C@@H](OC(=O)CCC(=O)O)[C@H]1O)n1c3ccccc3c3c4c(c5c6ccccc6n2c5c31)C(=O)NC4=O | 38.9% (inactive)
COc1ccc(Br)cc1NC(=O)Nc1cccc2c1ccn2Cc1ccnc(N)c1 | 40.9% (inactive)
CCCCCc1ccc(C)cc1OC(=O)CCl | 110% (inactive)
CCCCn1c(C)nc2cc(Nc3nc(N4CCCCC4)nc4nc[nH]c34)ccc21 | 49.6% (inactive)
CCN(CC)CCOc1ccc(/C(=C(\C)c2ccc(Cl)cc2)c2ccc(Cl)cc2)cc1 | 76.5% (inactive)
c1ccc2c(c1)CCN(NCCN1CCCC1)C2 | 94.8% (inactive)
COc1ccc(C(=O)N2c3ccccc3Sc3ccccc32)c(F)c1 | 60.8% (inactive)
COc1ccc(COc2cc3oc(=O)c4cc(C(C)O)ccc4c3cc2OC)cc1 (stereo not given) | 68.5% (inactive)
Cc1cc(N(CCNc2ccnc3cc(Cl)ccc23)Cc2ccc3c(c2)OCO3)nc(N2CCN(C)CC2)n1 | 60.7% (inactive)
CCN1CCN(CCCN(C[C@H]2Cc3ccccc3CN2)[C@H]2CCCc3cccnc32)CC1 | 83.8% (inactive)
CN1CCN(c2nc(NCCNc3ccnc4cc(Cl)ccc34)c3ccccc3n2)CC1 | 10.9% (inactive)
O=C(N/N=C/c1ccc(Cl)cc1)c1cc(-c2cc3ccccc3o2)nn1-c1ccccc1 | 94.9% (inactive)
CCN(CCCOc1ccc2c(Nc3cc(CC(=O)Nc4cccc(F)c4)[nH]n3)ncnc2c1)CCOP(=O)(O)O | 79% (inactive)
Ic1ccccc1-c1ccccc1 | 101% (inactive)
CCn1cc(-c2ccnc3[nH]c(-c4cccc(CN(C)C)c4)cc23)c(-c2ccc(NC(=O)N(C)C)cc2)n1 | 24.1% (inactive)
